Hit rate of the full screen: of about 52,000 compounds, about 4,300 (8.3%) were called active. Only a selection was taken, and actives are over-represented in it overall. Unmarked numbers belong to inactive results. No stated cut-off is given here; in the data, active means survival mostly below about 52% (no sharp cut-off); inactive means mostly above about 56%.

Among the data in PubChem BioAssay AID463173 (ICCB-Longwood Screening Facility, Harvard Medical School, 2010) are survival values, retold here.

The subject of this experiment is DeltatarO mutant. Briefly: growth inhibition of S. aureus wild type versus tarO mutant, primary screen, teichoic acid synthesis inhibitors, RN4220, OD600 (AID 463173). Conditions: OD600, 18 h, stronger effect = lower value, screened at 18.75 µg/mL (by protocol).
Consider `CCOC(=O)c1cc2c(=O)n3ccccc3nc2n(Cc2ccco2)c1=NC(=O)c1c(F)cccc1Cl`, for which the survival is 42%.
With `Cc1oc(-c2ccc(Cl)cc2)nc1CS(=O)CC(=O)N1CCN(c2cccc(C(F)(F)F)c2)CC1` (stereo not drawn), the survival is 99%.
With `N#C/C(=C/c1cccs1)C(N)=S`, the survival is 99%.
Then `COc1ccccc1NC(=O)N(Cc1nnc2n1CCCCC2)c1ccc(F)cc1`, with 91%; and `Cc1cccc(Cc2c(C)nc3nc(SCc4ccccc4Cl)nn3c2C)c1`, with -9% (active); and `COC(=O)c1ccccc1NC(=O)Cn1c(=O)cc(-c2ccccc2)c2c(C)nn(C)c21`, with 89%.
For `O=C1Nc2nc(=O)nc3[nH]c(=O)nc(n23)N1`, the survival is 97%.
Then `COc1ccc(OCC(=O)Nn2cnnc2)cc1`, with 73%; and `Cc1ccc2oc(-c3ccc(Cl)c(NC(=O)c4cc5ccccc5o4)c3)nc2c1`, with 39% (active); and `COc1ccc(S(=O)(=O)c2cnc3cc(OC)c(OC)cc3c2N2CCCC(C)C2)cc1` (stereo not drawn), with 116%.
Then `CCCOc1ccccc1C(=O)Nc1ccc(-c2nc3ccc(C)cc3s2)cc1`, with 29% (active); and `Cc1cc(C)nc(NS(=O)(=O)c2ccc(NC(=O)COc3ccc(Cl)cc3C)cc2)n1`, with 63%; and `O=C(Nc1cccc(-c2nc3ccccc3[nH]2)c1)c1ccccc1F`, with 29% (active).
Consider `Cc1ccc(C(=O)Nc2c(C(=O)Nc3ccc(C)c(C)c3)sc3nc(C)cc(C)c23)cc1`, for which the survival was 54%.
Then `COc1ccc(-c2cc(C(F)(F)F)nc(SCCC(=O)Nc3cccc(OC)c3)n2)cc1`, with 69%; and `CC1CCN(CCCNC(=O)c2cc(Sc3ccc(F)cc3)nc3ccccc23)CC1`, with 68%; and `CCOC(=O)c1ccc(CN(Cc2ccccc2)S(=O)(=O)c2ccc(Cl)cc2)cc1`, with 32% (active).
Then `Cc1cc2oc(C(=O)N(Cc3ccco3)Cc3ccccc3Cl)c(C)c2cc1C`, with 43% (active).
Then `Cc1ccc(-n2c(=O)c3ccc(C(=O)NCc4ccco4)cc3n(Cc3ccc(Cl)cc3)c2=O)cc1`, with 77%; and `CC(NC(=O)Cn1c(=O)oc2cc(S(=O)(=O)N3CCCCCC3)ccc21)c1ccccc1` (stereo not drawn), with 82%.
In the case of `c1coc(-c2nc3ccccn3c2Nc2ccc3c(c2)OCCO3)c1`, the survival is 53% (active).
Then `Cc1cccc(-c2noc(-c3cc(C(C)C)[nH]n3)n2)c1`, with 97%; and `O=C1CN(C(=O)c2ccc(S(=O)(=O)N3CCCCC3)cc2)C(c2ccc(F)cc2)c2cc(Cl)ccc2N1` (stereo not drawn), with 62%.
Then `CCC(C)(C)C(=O)Nc1ccc(Cl)cc1`, with 93%.
Then `CC(C)c1ccc(NC(=O)c2ccc3c(c2)CCN3S(=O)(=O)c2ccccc2)cc1`, with 44% (active); and `CCN(CC)S(=O)(=O)c1cccc2nsnc12`, with 79%.
As to `CCOC(=O)c1ccc(Nc2nc3ccccc3n3c(C)nnc23)cc1`, the survival was 67%.
Then `CCOC(=O)N1CCN(C(=O)c2ccc3c(c2)N(Cc2cccc(Cl)c2)C(=O)c2ccccc2S3=O)CC1` (stereo not drawn), with 102%.
Then `COc1ccccc1N1CCN(c2ncnc3c2cnn3-c2cc(Cl)ccc2C)CC1`, with 124%; and `CC(=O)Nc1ccc(S(=O)(=O)NCc2ccc3c(c2)CCN3C(C)=O)cc1`, with 89%; and `CCN(CC)c1ccc(C(=O)NCc2ccc3c(c2)CCN3C(=O)c2ccc(F)cc2)cc1`, with 84%.
With `c1ccc(OCCn2c(COc3ccccc3)nc3ccccc32)cc1`, the survival is 0% (active).
`CC(C)Nc1ccc(-c2nc(-c3ccco3)no2)cc1[N+](=O)[O-]`: the survival is 107%.
Turning to `Cc1ccc2cccc(NC(=O)c3cccc4c(Br)cccc34)c2n1`, the survival was 134%.
Then `Fc1ccccc1N1CCN(c2ncnc3onc(-c4cccc(Cl)c4)c23)CC1`, with 53%.
Then `Cc1cccc(C)c1-n1ncc(C(=O)N2CCN(c3ccccn3)CC2)c1C1CCN(C(=O)OC(C)(C)C)CC1`, with 81%.
The result for `Cc1ccc(-n2c(=O)c3c(cnn3C)n(CC(=O)Nc3c(C)cccc3C)c2=O)cc1` reads 85%; that for `Cc1ccc(C(C)C)c(OCCCn2c(=O)oc3ccccc32)c1`, -3% (active).
As to `CCc1ccc2oc(C(=O)N(Cc3ccc(N(C)C)cc3)Cc3ccco3)c(C)c2c1`, the survival was 71%.
The result for `CCOc1ccccc1C(=O)Nc1cc2c(cc1N1CCOCC1)n(C)c(=O)n2C` reads 77%; that for `COc1ccc(NS(=O)(=O)c2nnc(NC(=O)c3ccccc3F)s2)cc1`, 72%; that for `CCc1cccc(-n2c(=O)c3cccnc3n2CC(=O)Nc2ccc(OC)c(Cl)c2)c1`, 104%.
The result for `Cc1c(C(=O)Nc2ccccc2)sc2nc(-c3cc4ccccc4oc3=O)[nH]c(=O)c12` reads 66%; that for `O=C(c1ccccc1)N1CCC(O)(c2cccnc2)CC1`, 70%.
Take `O=C(Nc1ccc(Cl)cc1)C(NS(=O)(=O)c1cccs1)c1ccccc1` (stereo not drawn): the survival was 19% (active).
Then `Cc1ccc(Nc2nc3ccc(C)cc3nc2-n2nc(C)cc2C)c(C)c1`, with 81%; and `Cn1nc(-c2ccccc2F)c2cc(C(=O)NCCc3ccc(Cl)cc3)sc21`, with 76%; and `COc1cc2c(-c3ccccc3Cl)nc3c(c(C)nn3-c3ccccc3)c2cc1OC`, with 57%.
The result for `COc1ccc(-c2cc3ccc(O)c(CN4CCCC4)c3oc2=O)cc1OC` reads 116%.
Then `COc1cc(Cl)c(C)cc1NC(=O)c1cnc(N2CCCCC2)c2ccccc12`, with 115%; and `CC(C)(C)OC(=O)N1CC=C2C(C1)C(c1cccc(F)c1)C(C#N)=C(N)C2(C#N)C#N` (stereo not drawn), with 79%.
Regarding `Cc1ccc2nc(-c3ccccn3)c(Nc3ccc(F)cc3)n2c1`, the survival is 10% (active).
For the molecule `N#CC1=C(N)OC2=C(C(=O)CCC2)C12C(=O)Nc1ccc(F)cc12` (stereo not drawn), the survival was 93%.
Take `CCCS(=O)(=O)Nc1cc(-c2cn3ccc(C)cc3n2)ccc1C`: the survival was 78%.
The result for `CCOc1ccc(NC(=O)N(Cc2c[nH]c3ccccc23)C2CCCCC2)cc1` reads 74%.
Then `O=C(Nc1ccc(Cl)cc1C(F)(F)F)c1cc(S(=O)(=O)NCc2ccccc2)ccc1F`, with 130%; and `CCOc1ccc(Nc2c(S(=O)(=O)c3ccccc3)cnc3ccccc23)cc1`, with 38% (active); and `Cc1nn(-c2ccc(F)cc2)c(-n2cccc2)c1C(=O)NCCc1ccc(Cl)cc1`, with 68%.
Then `CCCc1cc(=O)[nH]c(Nc2ccc(C(=O)O)cc2)n1`, with 62%.
Consider `CCc1cccc(C)c1NS(=O)(=O)c1ccc2c(c1)CC(C)N2C(=O)C1CC1` (stereo not drawn), for which the survival was 88%.
For the molecule `CCOC(=O)CNS(=O)(=O)c1cc(-c2nnc(Nc3cccc(O)c3)c3ccccc23)ccc1C`, the survival is 39% (active).
Then `Fc1ccc(CNc2nc(-c3ccccc3)cc(C(F)(F)F)n2)cc1`, with 4% (active); and `CCOC(=O)C1CCCN(c2c(C(=O)c3ccccc3)cnc3ccc(F)cc23)C1` (stereo not drawn), with 35% (active); and `CCOC(=O)c1nnc2c(-c3ccc(Cl)cc3)c(C)nn2c1C`, with 49%.
Then `CCC(C)Sc1oc(-c2ccco2)nc1S(=O)(=O)c1ccc(Cl)cc1` (stereo not drawn), with 49% (active); and `COc1ccc(CNC(=O)c2nc(SC(C)C)ncc2Cl)cc1`, with 114%.
The result for `Cc1cc(C)cc(OCCn2c(CCNC(=O)C3CCCCC3)nc3ccccc32)c1` reads 92%; that for `CCOc1ccc(NC(=O)c2cc3sc(Cl)cc3n2CC)cc1`, 84%; that for `Cc1cn2c(=O)cc(COC(=O)c3cccc(NC(=O)c4ccccc4Cl)c3)nc2s1`, 102%.
With `Cn1cc(S(=O)(=O)N2CCCC2)cc1C(=O)Nc1ccc(F)cc1F`, the survival was 77%.
The result for `Cc1ccccc1-c1noc(-c2cccnc2NCc2ccco2)n1` reads 52%; that for `CC(=O)NC(Cc1cccc(C)c1)C(=O)NC1CCN(c2nc(C)cc(C)c2C#N)CC1` (stereo not drawn), 97%.
The result for `Cc1ccc2c(CNCC(C)c3ccccc3)c(C(=O)O)n(Cc3ccccc3C)c2c1` (stereo not drawn) reads 70%.
For `CCCCn1cc2c(c1-c1ccc(Br)cc1)c(=O)n(C)c(=O)n2C`, the survival was 58%.
As for `CC(Sc1nnc2c(n1)[nH]c1ccccc12)C(=O)NC1CC1` (stereo not drawn), the survival was 60%.
The result for `COC(=O)C(C)n1cnc2sc3c(c2c1=O)CCCC3` (stereo not drawn) reads 92%; that for `CCn1c(C(=O)NCc2cc(Br)ccc2OC)cc2oc3ccccc3c21`, 67%; that for `COc1cc(Cl)c(C)cc1Nc1c2c(nc3ccccc13)CCC2`, 70%.
`CCCOc1ccc(C(=O)N2CCC(c3nc4ccccc4s3)CC2)cc1`: the survival was 36% (active).
The result for `O=C(NC1C2CCCC1CN(C1CC1)C2)c1ccc(Cl)cc1` (stereo not drawn) reads 84%.
Then `CCOc1ccc(NC(=O)c2ccc3c(c2)CCN3S(=O)(=O)CC)cc1`, with 48%; and `O=C(CCSCc1ccccc1Cl)NCCc1ccccc1`, with 71%.
The result for `O=c1sc2ccccc2n1CCCOc1ccccc1` reads 105%; that for `O=C(O)CCC(=O)Nc1ccc2c(c1)oc1ccccc12`, 86%.
As for `COc1cc(C2c3c(-c4ccc(C)cc4)n[nH]c3C(=O)N2c2ccc(F)cc2)ccc1O` (stereo not drawn), the survival is 95%.
With `O=C(NCC(c1cccnc1)N1CCc2ccccc21)C(=O)Nc1ccccc1F` (stereo not drawn), the survival is 101%.
For `Cc1ccc(-n2nc(C)c(C(=O)NCCCN3CCN(c4cccc(Cl)c4)CC3)c2-n2cccc2)cc1`, the survival is 0% (active).
Then `NC1CCC(c2ccccc2)CC1` (stereo not drawn), with 78%.
On to `COc1ccc(CCNC(=O)C2CCCN(c3nc4c(C)cc(C)cc4s3)C2)cc1OC` (stereo not drawn), for which the survival is 81%.
Then `CCOc1ccc(NC(=O)c2c(NCc3cc(OC)c(OC)cc3OC)sc3c2CCCC3)cc1`, with 74%; and `Cc1nn(C(C)(C)C)c(OC(=O)c2cccc(F)c2)c1Sc1ccccc1`, with 24% (active).
The result for `Cc1nn(-c2ccccc2)c2sc(C(=O)NN=C3CCCC3)cc12` reads 109%; that for `CCc1ccc(CN(Cc2ccco2)C(=O)c2cc(-c3ccc(Cl)cc3)on2)cc1`, 75%.
Regarding `O=C(Nc1onc2c1CCCC2)c1ccccc1`, the survival was 105%.
The result for `Cc1ccc(NC(=O)c2c(C)oc3ncnc(N4CCCCC4)c23)c(C)c1` reads 108%; that for `Cc1c(C(=O)N2CCC(c3nc4ccccc4s3)CC2)oc2cc(Br)ccc12`, 107%; that for `COc1cc(O)ccc1-c1nc2cc(C)ccn2c1Nc1ccccc1C`, 69%.
As to `Cc1cc(C)c(NC(=O)C2CCN(C(=O)N3CC(C)Oc4ccc(Cl)cc43)CC2)c(C)c1` (stereo not drawn), the survival was 56%.
